Structures are written as SMILES. Activity calls are given as the source filed them. Rule for the calls: active = hit-call score of the fitted dose curve at least 0.9, where 1 is the maximum; inactive = score below 0.9.

For orientation: AC50 means the concentration at which the activity in the assay is half-maximal.

Conditions in all cases: mRNA level, 48 h; actives raise or lower the signal
Read-out in assay [1]: Bcl-2 (BAX) gene, BAX (gene 581)
As to the kind of experiment: LTEA_HepaRG_BAX: Life Technologies and Expression Analysis (LTEA) Assay for Bcl-2 (BAX) gene using HepaRG (AID 2283470). In outline:
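HepaRG (human liver), 48 h exposure, duplicate wells. 8-pt curve, half-log from 100 uM, 0.5% DMSO. BAX transcript by TaqMan qRT-PCR; ACTB/GAPDH/POLR2A normalization; gain or loss vs DMSO baseline.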

Read-out in assay [2]: adenosine kinase (ADK) gene, ADK (gene 132)
The assay is described as follows: LTEA_HepaRG_ADK: Life Technologies and Expression Analysis (LTEA) Assay for adenosine kinase (ADK) gene using HepaRG (AID 2283471). In outline: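 ADK expression quantified by qRT-PCR, normalised to three housekeeping genes, after 48 h exposure of HepaRG cells to eight concentrations (top 100 uM, half-log steps, duplicate, 0.5% DMSO). Up- or down-regulation fitted relative to vehicle.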

Read-out in assay [3]: Alpha-fetoprotein (AFP) gene, AFP (gene 174)
The assay is described as follows: LTEA_HepaRG_AFP: Life Technologies and Expression Analysis (LTEA) Assay for Alpha-fetoprotein (AFP) gene using HepaRG (AID 2283472). Put shortly: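 HepaRG, single lot; 48 h post-plating -> serum-free induction medium; cpd 8-pt, 100 uM top, half-log, 0.5% DMSO, duplicate, 48 h. RNA -> qRT-PCR AFP, norm ACTB/GAPDH/POLR2A. Bidirectional fit vs DMSO.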

Read-out in assay [4]: Apoptosis regulator Bcl-2 (Homo sapiens) (UniProt P10415)
As to the kind of experiment: LTEA_HepaRG_BCL2: Life Technologies and Expression Analysis (LTEA) Assay for Bcl-2 gene using HepaRG (AID 2283475). In outline:
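HepaRG, plated 48 h then switched to serum-free induction medium; dosed 48 h, 8 conc. (max 100 uM, half-log steps), duplicate, 0.5% DMSO. Lysis in RLT, RNA isolated, TaqMan qRT-PCR for BCL2; ACTB/GAPDH/POLR2A normalisation; bidirectional fit vs DMSO.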

Read-out in assay [5]: Bcl-2 (BID) gene, BID (gene 637)
As to the kind of experiment: LTEA_HepaRG_BID: Life Technologies and Expression Analysis (LTEA) Assay for Bcl-2 (BID) gene using HepaRG (AID 2283476). In outline: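 Transcript levels of BID, measured by qRT-PCR and normalized to three housekeeping genes, were fitted bidirectionally against DMSO controls. Cells were HepaRG, dosed 48 h at up to 100 uM.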

Read-out in assay [6]: Caspase-3 (Homo sapiens) (UniProt P42574)
As to the kind of experiment: LTEA_HepaRG_CASP3: Life Technologies and Expression Analysis (LTEA) Assay for cysteine-aspartic acid protease (CASP3) using HepaRG (AID 2283477). In outline:
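Differentiated HepaRG cells, plated 48 h, were treated in duplicate in serum-free induction medium for 48 h with eight half-log concentrations up to 100 uM in 0.5% DMSO. CASP3 mRNA measured by qRT-PCR, normalized to ACTB, GAPDH, POLR2A.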

Read-out in assay [7]: Cytochrome P450 (CYP1A2), CYP1A2 (gene 1544)
As to the kind of experiment: LTEA_HepaRG_CYP1A2: Life Technologies and Expression Analysis (LTEA) Assay for Cytochrome P450 (CYP1A2) using HepaRG (AID 2283479). In outline:
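Differentiated human HepaRG cells in serum-free induction medium exposed 48 hours in duplicate to 8 half-log concentrations from 100 uM, 0.5% DMSO. CYP1A2 mRNA quantified by qRT-PCR, normalized to ACTB, GAPDH and POLR2A; bidirectional fitting versus DMSO.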

Read-out in assay [8]: cysteine-aspartic acid protease (CASP8), CASP8 (gene 841)
As to the kind of experiment: LTEA_HepaRG_CASP8: Life Technologies and Expression Analysis (LTEA) Assay for cysteine-aspartic acid protease (CASP8) using HepaRG (AID 2283480). Put shortly: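 Differentiated HepaRG cells in serum-free induction medium, 48 h exposure, eight-point half-log series from 100 uM in 0.5% DMSO, duplicates. CASP8 mRNA by qRT-PCR, normalized to ACTB, GAPDH, POLR2A; bidirectional fit versus DMSO.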

Read-out in assay [9]: Cytochrome P450 (CYP2B6), CYP2B6 (gene 1555)
As to the kind of experiment: LTEA_HepaRG_CYP2B6: Life Technologies and Expression Analysis (LTEA) Assay for Cytochrome P450 (CYP2B6) using HepaRG (AID 2283481). In outline:
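Differentiated human HepaRG cells in serum-free induction medium, dosed in duplicate for 48 h over 8 half-log concentrations topping at 100 uM (0.5% DMSO). CYP2B6 mRNA measured by TaqMan qRT-PCR, normalized to ACTB, GAPDH, POLR2A; bidirectional fit versus DMSO.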

Read-out in assay [10]: Cytochrome P450 2C19 (Homo sapiens) (UniProt P33261)
As to the kind of experiment: LTEA_HepaRG_CYP2C19: Life Technologies and Expression Analysis (LTEA) Assay for CYP2C19 using HepaRG (AID 2283482). Put shortly:
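Differentiated HepaRG cells in serum-free induction medium exposed 48 h in duplicate, 8 concentrations from 100 uM by half-log steps in 0.5% DMSO. CYP2C19 mRNA measured by TaqMan qRT-PCR, normalized to ACTB, GAPDH, POLR2A. Bidirectional fit versus DMSO.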

Read-out in assay [11]: CYP2C8 (gene 1558)
As to the kind of experiment: LTEA_HepaRG_CYP2C8: Life Technologies and Expression Analysis (LTEA) Assay for CYP2C8 using HepaRG (AID 2283483). Put shortly:
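Differentiated HepaRG cells in serum-free induction medium exposed 48 h in duplicate to 8 half-log concentrations from 100 uM in 0.5% DMSO. CYP2C8 mRNA by qRT-PCR normalized to ACTB, GAPDH, POLR2A; bidirectional fit versus DMSO.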

Read-out in assay [12]: CYP2C9 (gene 1559)
As to the kind of experiment: LTEA_HepaRG_CYP2C9: Life Technologies and Expression Analysis (LTEA) Assay for CYP2C9 using HepaRG (AID 2283484). Put shortly:
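Differentiated human HepaRG cells in serum-free induction medium were exposed 48 h to chemicals in 8-point half-log series from 100 uM (0.5% DMSO), in duplicate. CYP2C9 mRNA was measured by qRT-PCR, normalized to ACTB/GAPDH/POLR2A, with bidirectional fitting versus DMSO.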

Read-out in assay [13]: CYP2E1 (gene 1571)
As to the kind of experiment: LTEA_HepaRG_CYP2E1: Life Technologies and Expression Analysis (LTEA) Assay for CYP2E1 using HepaRG (AID 2283485). Put shortly: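 Human liver line HepaRG, plated 48 h, then serum-free induction medium + chemical x 48 h; 8-pt CRC from 100 uM, half-log, 0.5% DMSO, n=2. Readout: CYP2E1 mRNA qRT-PCR vs ACTB/GAPDH/POLR2A; bidirectional fit vs DMSO.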

Read-out in assay [14]: CYP4A11 (gene 1579)
The assay is described as follows: LTEA_HepaRG_CYP4A11: Life Technologies and Expression Analysis (LTEA) Assay for CYP4A11 using HepaRG (AID 2283486). In outline: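 Differentiated HepaRG cells, 48 h after plating, exposed in duplicate for 48 h to 8 half-log concentrations up to 100 uM in 0.5% DMSO in serum-free induction medium. CYP4A11 mRNA measured by TaqMan qRT-PCR, normalized to ACTB, GAPDH and POLR2A.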

Read-out in assay [15]: DNA damage-inducible transcript 3 (DDIT3), DDIT3 (gene 1649)
The assay is described as follows: LTEA_HepaRG_DDIT3: Life Technologies and Expression Analysis (LTEA) Assay for DNA damage-inducible transcript 3 (DDIT3) using HepaRG (AID 2283488). In outline:
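HepaRG plated 48 h, switched to serum-free induction medium, dosed 48 h (100 uM top, half-log, 8 pts, 0.5% DMSO, n=2); RNA isolated; DDIT3 by qRT-PCR; bidirectional curve fit vs DMSO.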

Read-out in assay [16]: Pro-epidermal growth factor (Homo sapiens) (UniProt P01133)
The assay is described as follows: LTEA_HepaRG_EGF: Life Technologies and Expression Analysis (LTEA) Assay for Epidermal growth factor (EGF) using HepaRG (AID 2283489). In outline: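 HepaRG cells (~100,000/well, 48 h pre-culture) exposed in duplicate for 48 h in serum-free induction medium to 8 half-log concentrations up to 100 uM in 0.5% DMSO. EGF mRNA by qRT-PCR, normalized to ACTB/GAPDH/POLR2A; bidirectional fit versus DMSO.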

Read-out in assay [17]: Apolipoprotein A-V (APOA5) gene, APOA5 (gene 116519)
The assay is described as follows: LTEA_HepaRG_APOA5: Life Technologies and Expression Analysis (LTEA) Assay for Apolipoprotein A-V (APOA5) gene using HepaRG (AID 2283474). Put shortly: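 Differentiated HepaRG cells in serum-free induction medium, exposed 48 h in duplicate to eight half-log concentrations topping at 100 uM (0.5% DMSO). APOA5 mRNA by Fluidigm TaqMan qRT-PCR, normalized to ACTB, GAPDH and POLR2A; bidirectional fit versus DMSO.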

Read-out in assay [18]: Cytochrome P450 (CYP24A1), CYP24A1 (gene 1591)
As to the kind of experiment: LTEA_HepaRG_CYP24A1: Life Technologies and Expression Analysis (LTEA) Assay for Cytochrome P450 (CYP24A1) using HepaRG (AID 2283478). Put shortly: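 HepaRG cells plated 48 h, then exposed in duplicate in serum-free induction medium for 48 h to 8-point half-log series from 100 uM in 0.5% DMSO. CYP24A1 mRNA by Fluidigm qRT-PCR, normalized to ACTB, GAPDH, POLR2A; bidirectional fit versus DMSO.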

Sequence of Caspase-3 (Homo sapiens) (P42574 whole entry, looked up): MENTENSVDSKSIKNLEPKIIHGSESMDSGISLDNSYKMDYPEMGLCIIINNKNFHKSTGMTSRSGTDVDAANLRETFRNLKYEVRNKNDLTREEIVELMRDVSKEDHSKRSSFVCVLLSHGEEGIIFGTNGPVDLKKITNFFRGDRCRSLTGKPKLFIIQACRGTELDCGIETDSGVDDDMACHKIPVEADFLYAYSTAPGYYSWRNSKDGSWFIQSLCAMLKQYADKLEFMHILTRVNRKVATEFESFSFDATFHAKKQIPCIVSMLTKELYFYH
Sequence of Cytochrome P450 2C19 (Homo sapiens) (P33261 whole entry, looked up): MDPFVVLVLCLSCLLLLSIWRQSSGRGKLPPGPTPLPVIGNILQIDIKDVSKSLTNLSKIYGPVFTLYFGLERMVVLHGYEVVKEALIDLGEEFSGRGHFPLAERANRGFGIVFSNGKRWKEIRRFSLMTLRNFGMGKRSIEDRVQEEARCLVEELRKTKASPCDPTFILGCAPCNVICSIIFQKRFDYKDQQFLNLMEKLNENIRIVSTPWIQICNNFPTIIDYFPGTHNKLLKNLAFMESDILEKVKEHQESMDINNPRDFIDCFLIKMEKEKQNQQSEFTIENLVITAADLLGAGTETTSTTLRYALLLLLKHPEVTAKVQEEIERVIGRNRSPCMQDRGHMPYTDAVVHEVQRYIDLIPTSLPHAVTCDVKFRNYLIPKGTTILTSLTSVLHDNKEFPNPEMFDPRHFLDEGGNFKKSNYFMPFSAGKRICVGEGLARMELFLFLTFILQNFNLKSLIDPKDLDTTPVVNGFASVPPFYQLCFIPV
Sequence of Apoptosis regulator Bcl-2 (Homo sapiens) (P10415 whole entry, looked up): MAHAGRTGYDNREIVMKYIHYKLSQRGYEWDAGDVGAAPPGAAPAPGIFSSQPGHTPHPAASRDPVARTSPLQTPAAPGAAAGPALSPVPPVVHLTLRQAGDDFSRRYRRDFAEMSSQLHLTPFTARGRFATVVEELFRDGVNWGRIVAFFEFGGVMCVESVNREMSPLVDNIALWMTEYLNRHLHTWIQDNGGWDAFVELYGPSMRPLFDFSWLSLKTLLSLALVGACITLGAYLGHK

Take `CC1(C)NC(=O)N(c2ccc([N+](=O)[O-])c(C(F)(F)F)c2)C1=O`: the compound was called inactive in [1], in [2], in assay [5], in assay [6], in assay [8] and in assay [16]. Besides, the AC50 in assay [3] is 80.5 µM (active); in [4], 78.9 µM (active); in assay [7], 85.5 µM (active); in [9] it was 81.4 µM (active); in [10], 12.4 µM (active); in assay [11], 85.5 µM (active). Besides, the AC50 was 83.6 µM (active) in assay [12], 63.2 µM (active) in assay [13], 69.3 µM (active) in assay [14] and 75.7 µM (active) in [15].

On to `NC(=O)c1nc(-c2cccc(-c3cc(F)ccc3OCC(F)(F)C(F)(F)F)c2)n[nH]1`, for which the call in assay [1], in [3], in assay [17], in [4], in assay [5] and in assay [6] was inactive. The call in assay [7], in assay [8], in [9], in assay [10], in assay [11] and in assay [12] was inactive. The outcome in assay [16] was inactive. Also, the concentration at half-maximal activity (AC50) in [2] is 92.8 µM (active); in assay [13], 16.9 µM (active); in [14] it was 12.3 µM (active); in assay [15], 78.1 µM (active).

Consider `CC(C)(O)c1ccc(CNC(=O)c2cccnc2Oc2ccc3nonc3c2)cc1`, for which the compound was called inactive in assay [1], in [2], in assay [3], in assay [4], in assay [5] and in assay [6]. Further, the call in assay [18], in [8], in assay [12], in assay [14], in assay [15] and in assay [16] was inactive. Further, the half-maximal activity concentration (AC50) was 50 µM (active) in assay [7]; 0.987 µM (active) in assay [9]; 12.1 µM (active) in assay [10]; 13 µM (active) in assay [11]; 34.2 µM (active) in [13].
